Where “and” joins values, the source holds several entries; their conditions need not be identical. Identical values can stand only once. Results filed as inconclusive are left out. Calls of active or inactive are those of the source. Unless noted, the call rests on the fitted dose curve.
How the values were obtained:
[1] = Nuclear factor erythroid 2-related factor 2/antioxidant responsive element (Nrf2/ARE) small molecule agonists: qHTS cell viability counter screen in human keratinocytes (AID 1919968; active means well fitted curve in the direction sought with a large enough effect in the repeat runs; an effect the other way counts as inactive or inconclusive; further: nearly all actives have a fitted effect of over 55% in size; further: potency means the concentration at half of the fitted maximal effect)
Summary of the method: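 Cytotoxicity was multiplexed with the Nrf2/ARE luciferase assay in the same wells. Stably transfected HaCaT keratinocytes were treated with test compounds for 23 h at 37 C. Cell viability was then measured by CellTiter-Fluor fluorescence.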

[2] = Nuclear factor erythroid 2-related factor 2/antioxidant responsive element (Nrf2/ARE) small molecule agonists: luciferase reporter gene qHTS assay in human keratinocytes (AID 1919969); further: nearly all actives have a fitted effect of over 35% in size; further: potency means the concentration at half of the fitted maximal effect
[3] = biological target: Gonadotropin-releasing hormone receptor (Homo sapiens) (UniProt P30968); test: Human gonadotropin-releasing hormone receptor (GnRHR) small molecule agonists, calcium flux assay in GnRHR-HEK293 cells (AID 1920063); further: nearly all actives have a fitted effect of over 35% in size
Summary of the method: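 Agonist activity was measured as intracellular calcium flux in HEK293 cells engineered to stably express human GnRHR. After dye loading for 1 hour at 37 C, compounds in DMSO were added and fluorescence was followed for 3 minutes.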

[4] = biological target: KiSS-1 receptor (Homo sapiens) (UniProt Q969F8); test: Human kisspeptin (KISS1R) small molecule agonists, calcium flux assay in KISS1R-HEK293 cells (AID 1920064; active means well fitted curve in the direction sought with a large enough effect in the repeat runs; an effect the other way counts as inactive or inconclusive)
Summary of the method: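 Agonist activity is monitored as intracellular calcium rise in engineered HEK293 cells carrying human KISS1R. Cells are dye-loaded for 1 h at 37 C before compound addition, and fluorescence is recorded for 3 min.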

[5] = G protein-coupled receptor (GPCR) small molecule agonists, calcium flux assay: HEK293 wild type cell line counter screen (AID 1920065)
Summary of the method: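 Seed cells, incubate 18 h (37 C, 5% CO2); add calcium dye, 1 h at 37 C; pin-transfer compounds, ATP control or DMSO; read fluorescence 480/540 nm each second for 3 min.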

[6] = p53 small molecule agonists, cell-based qHTS assay with human liver microsomes (AID 1963577)
Summary of the method: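 Cells carrying a p53-responsive bla reporter were rested 5 h (37 C, 5% CO2) before compound transfer. Human liver microsomes plus NADPH, 0.5 mg/mL final apiece, supplied metabolism during the 16 h 37 C exposure.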

[7] = p53 small molecule agonists, cell-based qHTS assay with rat liver microsomes (AID 1963578)
Summary of the method: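 Fluorescence from a beta-lactamase reporter under a p53 response element was measured after cells had been incubated 16 h at 37 C with test compound and rat liver microsomes plus NADPH (0.5 mg/mL final each).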

[8] = p53 small molecule agonists, cell-based qHTS assay with human liver microsomes: qHTS cell viability counter screen (AID 1963579); further: nearly all actives have a fitted effect of over 45% in size
Summary of the method: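 Seed p53RE-bla cells at 4,000 per well; incubate 5 h at 37 C; add compound, human liver microsomes and NADPH; incubate 16 h at 37 C; add CellTiter-Glo; after 30 min at room temperature, read luminescence.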

[9] = p53 small molecule agonists, cell-based qHTS assay with rat liver microsomes: qHTS cell viability counter screen (AID 1963580); further: nearly all actives have a fitted effect of over 45% in size; further: potency means the concentration at half of the fitted maximal effect
Summary of the method: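 After the beta-lactamase ratio was read, CellTiter-Glo was added to the same wells and luminescence measured at 30 min; cells had been treated 16 h at 37 C with compounds, rat liver microsomes and NADPH (0.5 mg/mL final each).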

[10] = p53 small molecule agonists, cell-based qHTS assay: qHTS cell viability counter screen (AID 1963581); further: nearly all actives have a fitted effect of over 45% in size
Summary of the method: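 Viability was counter-screened in parallel with the p53 agonist reporter by measuring intracellular ATP luminescence in the same HCT-116 p53RE-bla wells after 16 h compound treatment at 37 C.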

[11] = p53 small molecule agonists, cell-based qHTS assay (AID 1963582; active means well fitted activation curve with a large enough effect in the signal ratio in the repeat runs, not every such curve was filed as active; the % refers to the signal ratio)
Summary of the method: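 Cells carrying a p53-responsive bla reporter are treated with test compounds for 16 h at 37 C; beta-lactamase activity is then detected with LiveBLAzer B/G FRET substrate after 2 h at room temperature.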

[12] = biological target: 5-hydroxytryptamine receptor 2A (Homo sapiens) (UniProt P28223); test: 5-hydroxytryptamine receptor 2A (HTR2A) small molecule agonists, cell-based qHTS assay (AID 1963587); further: nearly all actives have a fitted effect of over 30% in size; further: potency means the concentration at half of the fitted maximal effect
Summary of the method: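 CHO cells stably expressing human HTR2A, plated 18 h, loaded with calcium dye 1 h at 37 C. Agonist mode: compounds added and intracellular calcium fluorescence recorded kinetically for 2 min at 1 sec intervals.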

[13] = biological target: Muscarinic acetylcholine receptor M1 (Homo sapiens) (UniProt P11229); test: Cholinergic receptor muscarinic 1 (CHRM1) small molecule agonists, cell-based qHTS assay (AID 1963589); further: nearly all actives have a fitted effect of over 35% in size
Summary of the method: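 Cells were plated and incubated 18 h at 37 C/5% CO2, loaded with calcium dye for 1 h at 37 C, then treated with compounds in DMSO. Fluorescence was recorded kinetically at 1 sec intervals.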

[14] = cAMP Responsive Elements (CRE) small molecule agonists, cell-based qHTS assay (AID 1963590)
Summary of the method: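 Cells carrying a CRE-driven beta-lactamase reporter (HEK 293T) are seeded, incubated overnight (18 h), and treated with test compounds for 3 h at 37 C; reporter activity is then detected with a FRET substrate after 2 h at room temperature.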

[15] = biological target: Beta-2 adrenergic receptor (Homo sapiens) (UniProt P07550); test: Adrenergic beta2 receptor (ADRB2) small molecule antagonists, cell-based qHTS assay (AID 1963592); further: series mostly up to about 92 µM; nearly all actives have a fitted effect of over 50% in size
Summary of the method: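 Assay format: CHO-ADRB2 cells, 18-20hr seeding at 37C/5% CO2, then compound plus 1nM isoproterenol agonist mix for 0.5hr RT. Homogeneous time-resolved fluorescence cAMP detection after 1hr, expressed as 665/615 nm ratio.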

[16] = biological target: D(2) dopamine receptor (Homo sapiens) (UniProt P14416); test: Dopamine D2 receptor (DRD2) small molecule agonists, cell-based qHTS assay (AID 1963594); further: nearly all actives have a fitted effect of over 35% in size
Summary of the method: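 HEK293 cells stably expressing human DRD2, pre-treated with PDE inhibitor Ro20-1724 (0.1 mM final) and compound 10 min at room temperature, then stimulated with NKH477 (200nM […]) for 30 min. cAMP read by HTRF (665/620 nm).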

[17] = cAMP Responsive Elements (CRE) small molecule antagonists, cell-based qHTS assay (AID 1963591; active means well fitted inhibition curve with a large enough effect in the signal ratio in the repeat runs, not every such curve was filed as active; the % refers to the signal ratio)
Summary of the method: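 Cells (CRE-bla HEK 293T, DMEM with 10% dialyzed FBS and 25 mM HEPES) are seeded and incubated 18 h. Compounds are added with NKH477 agonist at 0.25 uM final for 3 h, then FRET substrate for 2 h.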

[18] = biological target: D(2) dopamine receptor (Homo sapiens) (UniProt P14416); test: Dopamine D2 receptor (DRD2) small molecule antagonists, cell-based qHTS assay (AID 1963595; active means well fitted inhibition curve with a large enough effect in the signal ratio in the repeat runs, with a control signal flat; the % refers to the signal ratio)
Summary of the method: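 HEK293 cells stably expressing DRD2, preincubated with 0.1 mM Ro20-1724 and compounds 10 min, were stimulated with 200 nM NKH477 plus 12 nM quinpirole for 30 min at room temperature; cAMP measured by HTRF (665/620 nm).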

[19] = biological target: Beta-2 adrenergic receptor (Homo sapiens) (UniProt P07550); test: Adrenergic beta2 receptor (ADRB2) small molecule agonists, cell-based qHTS assay (AID 1963593);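 further: CHO cells stably overexpressing human ADRB2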
Summary of the method: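 CHO cells stably over-expressing ADRB2 were plated overnight at 37C, then dosed with compounds plus a stimulation mix containing 100uM IBMX and 25uM Ro-20-1724 for 0.5hr at room temperature. cAMP was measured by HTRF competition, 1hr.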

[20] = biological target: Muscarinic acetylcholine receptor M1 (Homo sapiens) (UniProt P11229); test: Cholinergic receptor muscarinic 1 (CHRM1) small molecule antagonists, cell-based qHTS assay (AID 1963588); further: nearly all actives have a fitted effect of over 40% in size
Summary of the method: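 Compounds were tested at 15 concentrations in three independent runs. Dye-loaded CHRM1-CHO cells were exposed 5 min at room temperature before stimulation by acetylcholine added at 50nM. Intracellular calcium was read kinetically on FDSS for 3 min.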

Measured: Potency

Sequence of D(2) dopamine receptor (Homo sapiens) (P14416 whole entry, looked up): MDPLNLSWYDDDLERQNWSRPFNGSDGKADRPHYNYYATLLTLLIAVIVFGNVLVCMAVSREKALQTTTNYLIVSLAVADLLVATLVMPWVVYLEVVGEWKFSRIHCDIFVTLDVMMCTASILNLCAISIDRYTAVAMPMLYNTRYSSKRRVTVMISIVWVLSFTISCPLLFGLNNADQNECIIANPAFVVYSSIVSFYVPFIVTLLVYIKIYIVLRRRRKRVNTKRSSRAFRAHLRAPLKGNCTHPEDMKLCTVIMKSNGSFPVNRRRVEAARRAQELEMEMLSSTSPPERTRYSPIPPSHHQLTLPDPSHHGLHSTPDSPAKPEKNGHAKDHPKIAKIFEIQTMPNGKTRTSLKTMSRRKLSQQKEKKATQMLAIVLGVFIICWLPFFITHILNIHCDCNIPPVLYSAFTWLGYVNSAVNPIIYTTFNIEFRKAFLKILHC
Sequence of KiSS-1 receptor (Homo sapiens) (Q969F8 whole entry, looked up): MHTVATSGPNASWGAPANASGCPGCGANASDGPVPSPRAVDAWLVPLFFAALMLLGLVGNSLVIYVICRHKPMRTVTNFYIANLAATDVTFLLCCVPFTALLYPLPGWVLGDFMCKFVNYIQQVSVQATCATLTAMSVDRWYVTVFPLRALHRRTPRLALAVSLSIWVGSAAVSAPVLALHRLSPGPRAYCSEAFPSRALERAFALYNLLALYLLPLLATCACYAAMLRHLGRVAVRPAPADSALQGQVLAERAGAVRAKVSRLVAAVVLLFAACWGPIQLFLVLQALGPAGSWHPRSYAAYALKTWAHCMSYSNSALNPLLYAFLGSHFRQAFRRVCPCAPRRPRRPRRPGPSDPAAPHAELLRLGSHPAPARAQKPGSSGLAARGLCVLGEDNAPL
Sequence of Gonadotropin-releasing hormone receptor (Homo sapiens) (P30968 whole entry, looked up): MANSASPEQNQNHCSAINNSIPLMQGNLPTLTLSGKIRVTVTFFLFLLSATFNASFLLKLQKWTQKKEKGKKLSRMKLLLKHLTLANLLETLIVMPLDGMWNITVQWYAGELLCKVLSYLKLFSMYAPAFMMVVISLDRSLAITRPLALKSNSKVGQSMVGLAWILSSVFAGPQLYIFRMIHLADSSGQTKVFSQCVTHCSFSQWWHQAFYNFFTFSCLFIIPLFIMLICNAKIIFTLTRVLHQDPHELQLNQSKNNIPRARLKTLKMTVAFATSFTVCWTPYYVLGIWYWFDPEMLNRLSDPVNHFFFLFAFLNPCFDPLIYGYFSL
Sequence of Muscarinic acetylcholine receptor M1 (Homo sapiens) (P11229 whole entry, looked up): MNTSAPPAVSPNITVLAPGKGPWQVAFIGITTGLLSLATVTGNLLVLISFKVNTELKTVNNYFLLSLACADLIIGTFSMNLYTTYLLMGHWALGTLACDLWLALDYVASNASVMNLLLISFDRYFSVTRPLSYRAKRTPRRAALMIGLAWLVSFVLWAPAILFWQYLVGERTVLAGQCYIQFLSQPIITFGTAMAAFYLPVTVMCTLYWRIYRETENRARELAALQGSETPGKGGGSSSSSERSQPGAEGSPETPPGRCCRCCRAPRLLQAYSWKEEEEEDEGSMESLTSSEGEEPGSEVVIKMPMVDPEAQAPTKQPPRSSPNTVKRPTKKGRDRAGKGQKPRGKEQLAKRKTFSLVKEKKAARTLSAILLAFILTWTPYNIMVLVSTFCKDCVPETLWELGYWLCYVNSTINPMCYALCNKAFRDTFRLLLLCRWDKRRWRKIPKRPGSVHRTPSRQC
Sequence of 5-hydroxytryptamine receptor 2A (Homo sapiens) (P28223 whole entry, looked up): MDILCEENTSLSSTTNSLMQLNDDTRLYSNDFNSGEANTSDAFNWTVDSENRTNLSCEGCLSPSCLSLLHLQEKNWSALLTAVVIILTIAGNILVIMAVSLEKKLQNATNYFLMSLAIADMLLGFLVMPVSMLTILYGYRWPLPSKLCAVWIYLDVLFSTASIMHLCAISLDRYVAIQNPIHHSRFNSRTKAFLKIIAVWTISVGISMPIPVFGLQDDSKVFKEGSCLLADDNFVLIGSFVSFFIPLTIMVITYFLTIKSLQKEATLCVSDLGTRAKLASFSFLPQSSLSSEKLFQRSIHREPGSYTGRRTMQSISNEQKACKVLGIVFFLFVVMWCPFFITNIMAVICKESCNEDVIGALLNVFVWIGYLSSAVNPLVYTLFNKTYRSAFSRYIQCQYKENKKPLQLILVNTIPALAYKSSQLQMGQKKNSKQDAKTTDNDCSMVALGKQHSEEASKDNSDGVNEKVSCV
Sequence of Beta-2 adrenergic receptor (Homo sapiens) (P07550 whole entry, looked up): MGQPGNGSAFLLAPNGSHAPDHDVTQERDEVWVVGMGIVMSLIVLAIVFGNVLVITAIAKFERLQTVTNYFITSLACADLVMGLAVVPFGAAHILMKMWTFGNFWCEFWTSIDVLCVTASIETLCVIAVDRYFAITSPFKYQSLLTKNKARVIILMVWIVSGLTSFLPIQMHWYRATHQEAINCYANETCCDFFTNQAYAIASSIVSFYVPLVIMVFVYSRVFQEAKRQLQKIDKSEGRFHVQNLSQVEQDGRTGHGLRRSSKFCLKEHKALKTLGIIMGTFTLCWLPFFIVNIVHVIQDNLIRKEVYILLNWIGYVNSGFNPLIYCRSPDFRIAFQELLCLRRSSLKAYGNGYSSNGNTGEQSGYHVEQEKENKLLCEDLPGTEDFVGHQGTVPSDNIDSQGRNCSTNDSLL

C[C@H]1C[C@@H](O)CC(C)(C)C1
not listed: [17] | [18] | [19] | [20]
inactive: all other assays above

CC(C)CNCC(C)C
not listed: [14] | [19] | [20]
inactive: all other assays above

C/C=C(\C)C(=O)OC/C=C(\C)CCC=C(C)C
not listed: [17] | [18] | [20]
inactive: all other assays above

CCCCC/C=C/C=C/C=O
active: [2] 61.1 µM
not listed: [17] | [20]
inactive: all other assays above

CC(C)CCOCCC(C)C
not listed: [12]
inactive: all other assays above

CC(C)c1cccc(O)c1
not listed: [12] | [13] | [17]
inactive: all other assays above

O=C(O)/C=C/c1ccc(Cn2ccnc2)cc1
not listed: [12] | [18]
inactive: all other assays above

CC(C)(CCl)c1ccccc1
not listed: [12] | [17]
inactive: all other assays above

CCO[Si](OCC)(OCC)c1ccccc1
not listed: [18]
inactive: all other assays above

CCO[Si](C)(C)OCC
not listed: [12]
inactive: all other assays above

Nc1nccs1
not listed: [12]
inactive: all other assays above

Cl/C(=C\n1cncn1)c1ccc(Cl)cc1Cl
not listed: [12]
inactive: all other assays above

CNC(=O)c1c(I)c(NC(C)=O)c(I)c(C(=O)O)c1I
not listed: [12]
inactive: all other assays above

C1CCC2OC2C1 (stereo not given)
not listed: [13] | [17] | [19] | [20]
inactive: all other assays above

C/C(Cl)=C/CCl
not listed: [15] | [19] | [20]
inactive: all other assays above

CC(=O)N[C@@H](CC(C)C)C(=O)O
not listed: [12] | [16] | [18]
inactive: all other assays above

CC(=O)O[C@@H]1CC2C3CCc4cc(OC(=O)c5ccccc5)ccc4C3CCC2(C)[C@H]1OC(C)=O (stereo not given in full)
not listed: [12]
inactive: all other assays above

O=C(O)c1cc(=O)c2ccccc2o1
not listed: [17] | [20]
inactive: all other assays above

CC(C#N)(CCC(=O)O)N=NC(C)(C#N)CCC(=O)O (stereo not given)
not listed: [12] | [13]
inactive: all other assays above

CSc1nnc(C(C)(C)C)c(=O)[nH]1
not listed: [19] | [20]
inactive: all other assays above

CC(C)(C)c1ccc(O)c(C(C)(C)C)c1
active: [1] 27.2 µM and 43.3 µM | [2] 9.65 µM and 61.1 µM | [9] 45.8 µM | [12] 34.5 µM and 27.5 µM
not listed: [14] | [17] | [18] | [19] | [20]
inactive: all other assays above

CC(C)OC=O
not listed: [14] | [20]
inactive: all other assays above

C=C(C)C(=O)NCCCN(C)C
not listed: [12]
inactive: all other assays above

CCOCCC(=O)OCC
not listed: [14] | [19] | [20]
inactive: all other assays above

C/C=C/C(=O)CCCC
not listed: [16] | [19] | [20]
inactive: all other assays above

CC(O)CNCC(C)O (stereo not given)
not listed: [14] | [20]
inactive: all other assays above

c1ccc2cnncc2c1
not listed: [16] | [19] | [20]
inactive: all other assays above

CCOC(=O)c1ccc(O)c(O)c1
not listed: [12] | [16]
inactive: all other assays above

CC1CCc2nccnc21 (stereo not given)
not listed: [12]
inactive: all other assays above

CC1=CCC(O)(C(C)C)CC1 (stereo not given)
not listed: [12]
inactive: all other assays above

— PubChem BioAssay (Tox21)
